Results published in PubChem BioAssay (NCATS).
Where “and” joins values, the source holds several entries; their conditions need not be identical. Identical values can stand only once. Inconclusive results are not listed. Entries that show only a call come without a potency. A number with no mark means an inactive call. Calls of active or inactive are those of the source. Calls come from the whole dose curve; as a rule, active = well fitted curve in the direction sought with a large enough effect; inconclusive = small, poorly fitted or top-dose-only effect, or another doubt; inactive = no such curve, though single readings can be large; an effect the other way counts as inactive or inconclusive.

Experiments:
[1] = biological target: Cellular tumor antigen p53 (Homo sapiens) (UniProt P04637); test: Primary qHTS for small molecule compounds that upregulate eGFP-tagged delta133p53alpha (in N-terminal) cells. (AID 2060322); details: NCI-H358 eGFP-delta133p53alpha fluorescence, 24 h; activation: stronger effect = higher value; note: nearly all actives have a fitted effect of over 75% in size; note: potency is the fitted concentration of half-maximal effect
Sequence of Cellular tumor antigen p53 (Homo sapiens) (P04637 whole entry, looked up): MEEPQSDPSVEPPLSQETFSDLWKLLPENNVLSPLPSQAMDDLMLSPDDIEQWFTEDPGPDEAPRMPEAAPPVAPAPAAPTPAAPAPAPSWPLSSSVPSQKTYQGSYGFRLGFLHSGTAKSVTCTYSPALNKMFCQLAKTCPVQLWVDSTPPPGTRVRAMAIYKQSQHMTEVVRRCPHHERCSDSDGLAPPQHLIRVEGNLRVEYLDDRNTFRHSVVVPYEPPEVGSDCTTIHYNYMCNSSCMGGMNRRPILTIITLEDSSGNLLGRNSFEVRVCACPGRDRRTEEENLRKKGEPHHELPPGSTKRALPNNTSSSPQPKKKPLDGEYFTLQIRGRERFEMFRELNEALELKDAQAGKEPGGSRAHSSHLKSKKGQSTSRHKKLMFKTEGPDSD
Method in brief: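 NCI-H358 cells pre-induced 24 h with 10 ng/ml doxycycline to express N-terminal eGFP-delta133p53alpha, then dosed 24 h at 37C without doxycycline; fixed, Hoechst-stained, GFP intensity by laser scanning cytometry, normalized to DMSO (0%) and 57.5 uM 5-azacytidine (100%).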

[2] = biological target: Aldehyde dehydrogenase, mitochondrial (Homo sapiens) (UniProt P05091); test: qHTS for Inhibitors of the Aldehyde Dehydrogenase Family (ALDH2) Primary screen (AID 2061308); details: ALDH2 enzyme inhibition qHTS, 1536-well; series mostly up to 56 µM; note: nearly all actives have a fitted effect of over 55% in size
[3] = biological target: Retinaldehyde dehydrogenase 3 (Homo sapiens) (UniProt P47895); test: qHTS for Inhibitors of the Aldehyde Dehydrogenase Family (ALDH1A3) Validation screen (AID 2061312); details: ALDH1A3 enzyme inhibition qHTS validation, fluorescence; series mostly up to 84.7 µM; note: nearly all actives have a fitted effect of over 45% in size
[4] = biological target: Retinaldehyde dehydrogenase 3 (Homo sapiens) (UniProt P47895); test: qHTS for Inhibitors of the Aldehyde Dehydrogenase Family (ALDH1A3) Primary screen (AID 2061315); details: ALDH inhibition qHTS; series mostly up to 56 µM

SMILES	activation [1]	Potency [2]	Potency [3]	Potency [4]	Potency [1]
FC(F)(F)c1ccccc1-c1cc(C(F)(F)F)c2nc(C3=NOC4(CCCCC4)C3)[nH]c2c1	15.3%	inactive	inactive	inactive	
O=C(Nc1cccc(C(F)(F)F)c1)Nc1ccc(Br)cc1-c1nn[nH]n1	-5.73%	inactive	inactive	inactive	
O=C(/C=C/c1c(C(=O)O)[nH]c2cc(Cl)cc(Cl)c12)Nc1ccccc1	-11.9%	inactive	inactive	inactive	
COc1ccccc1-n1c(SCC(=O)Nc2nc3ccc(C)cc3s2)nc2c(c1=O)SCC2	-11.9%	inactive	inactive	inactive	
Cc1ccc(C2(C(=O)N3CCC(n4nc(-c5ccccc5)oc4=O)CC3)CC2)cc1	-1.91%	inactive	inactive	inactive	
COc1cc2nc(C3CC3)nc(N3CCN(c4ccccc4OC)CC3)c2cc1OC		inactive	inactive	inactive	16.9 µM (active)
O=C(Nc1ccc(CN2CCOCC2)cc1)c1ccc(-c2cccc(Cl)c2)o1	-8.59%	inactive	inactive	inactive	
O=C(O)[C@H](Cc1ccccc1)Oc1ccc(-c2ccccc2)cc1	-3.34%	inactive	inactive	inactive	
CN1CCN(C2=Nc3ccccc3Nc3ccc(OS(=O)(=O)C(F)(F)F)cc32)CC1	-11.9%	inactive	inactive	inactive	
Cn1c(=O)c2c(ncn2Cc2ccc(C(C)(C)C)cc2)n(C)c1=O	-5.25%	inactive	inactive	inactive	
Nc1nc(COC(=O)c2ccc([N+](=O)[O-])cc2)nc(Nc2ccccc2)n1	0.477%	inactive	inactive	inactive	
NCc1c[nH]c(=S)n1[C@@H]1CCc2c(F)cc(F)cc2C1	0%	inactive	inactive	inactive	
COc1ccc(CN2CCN(C(=O)CCNC(=O)c3ccc(C(C)(C)C)cc3)CC2)cc1	-7.16%	inactive	inactive	inactive	
O=C(c1cn(Cc2cncn2Cc2ccc(Br)cc2)cc1-c1cccc2ccccc12)N1CCOCC1		inactive	inactive	inactive	26.9 µM (active)
C[C@H](Oc1cc(-c2cnn(C3CCNCC3)c2)cnc1N)c1c(Cl)ccc(F)c1Cl	14.8%	inactive	inactive	inactive	
O=C(O)C[C@@H](NC(=O)c1cc(-c2ccc(-c3ccncc3)cc2)cs1)c1ccccc1	-1.43%	inactive	inactive	inactive	
O=C1N=C(N2CCOCC2)CN1c1ccc(Cl)cc1	-6.21%	inactive	inactive	inactive	
CC[C@H](C(=O)Nc1ccccc1N1CCCC1)c1ccccc1	2.86%	inactive	inactive	inactive	
CS(=O)(=O)c1ccc([C@@H](O)[C@@H](CF)NC(=O)C(Cl)Cl)cc1	-2.82% and -2.86%	inactive	inactive	inactive	
CN(C)S(=O)(=O)c1ccc(NC(=S)N2CCC(C(O)(c3ccccc3)c3ccccc3)CC2)cc1	-6.68%	inactive	inactive	inactive	
CCCCc1nc(Cl)c(CO)n1Cc1ccc(-c2ccccc2-c2nnn[nH]2)cc1	-18.1%	inactive	inactive	inactive	
COC(=O)c1ccc2c(c1)nc(NC(=O)c1ccccc1)n2CCCc1ccccc1	-10%	inactive	inactive	inactive	
CC(C)NC(=O)c1ccc(C#Cc2ccncc2)cn1	14.8%	inactive	inactive	inactive	
COc1ccccc1CN[C@H]1CCCN[C@H]1c1ccccc1	-3.82%	inactive	inactive	inactive	
O=[N+]([O-])c1cn2c(n1)OC[C@@H](OCc1ccc(-c3ccc(OC(F)(F)F)cc3)nc1)C2	-3.34%	inactive	inactive	inactive	
Nc1ncnc2c1ncn2[C@H]1CCCO1	-5.73%	inactive	inactive	inactive	
O=C(O)CCc1ccc(NCc2cccc3c2CCCN3CCOc2ccccc2)cc1F	2.39%	inactive	inactive	inactive	

SMILES	activation [1]	Potency [2]	Potency [3]	Potency [4]	Potency [1]
CC(C)(F)CC(NC(c1ccc(-c2ccc(S(C)(=O)=O)cc2)cc1)C(F)(F)F)C(=O)NC1(C#N)CC1 (stereo unspecified)	-1.43%	inactive	inactive	inactive	
CCC1C(=O)N(C)c2cnc(Nc3ccc(C(=O)NC4CCC(N5CCN(CC6CC6)CC5)CC4)cc3OC)nc2N1C(C)C (stereo unspecified)	37.2%	inactive	inactive	inactive	
O=C(Nc1ccccc1)Nc1ccc(-c2ccc(C(=O)C3CCCC3C(=O)O)cc2)cc1 (stereo unspecified)	-6.21%	inactive	inactive	inactive	
Clc1ccc2c(c1)C1=NCCN1c1c(-c3noc(C4CC4)n3)ncn1-2	-0.477%	inactive	inactive	inactive	
CC1(C)CC=C(C#Cc2ccccc2)c2cc(/C=C/c3ccc(C(=O)O)cc3)ccc21	-5.73%	inactive	inactive	inactive	
Cc1cc(N2CCN([C@@H]3CN[C@H](C(=O)N4CCSC4)C3)CC2)n(-c2ccccc2)n1	-1.91%	inactive	inactive	inactive	
O=C(Nc1ccccc1)N1CCN(c2nc(-c3ccccc3)ns2)CC1	-13.8%	inactive	inactive	inactive	
Clc1ccccc1CNCC1CCC(CNCc2ccccc2Cl)CC1 (stereo unspecified)	29.6%	inactive	inactive	inactive	
O=C(COc1ccc2ccccc2c1Br)Nc1cccnc1	-15.8%	inactive	inactive	inactive	
CCCCCCOC(=O)/N=C(\N)c1ccc(NCc2nc3cc(C(=O)N(CCC(=O)OCC)c4ccccn4)ccc3n2C)cc1	-0.955%	inactive	inactive	inactive	
COc1ccccc1N1CCN(CC[C@@](C)(C(=O)C2CCCCC2)c2ccccc2)CC1	8.11%	inactive	inactive	inactive	
CC(C)C(=O)Oc1ccc(CO)cc1[C@H](CCN(C(C)C)C(C)C)c1ccccc1	16.6% and 0.955%	inactive	inactive	inactive	
CC1(C)CC(=O)N(CCCCN2CCN(c3ncccn3)CC2)C(=O)C1	-2.86%	inactive	inactive	inactive	
Cn1c(=O)cc(N2CCCC(N)C2)n(Cc2cc(F)ccc2C#N)c1=O (stereo unspecified)	-2.86%	inactive	inactive	inactive	
CCC1(O)CC2c3cc(OC)c(OC)cc3CCN2CC1CC(C)C (stereo unspecified)	3.82%	inactive	inactive	inactive	
Cc1c(C2=CCN(C(=O)N(C)C(C)C)CC2)nnn1-c1cccnc1F	-9.55%	inactive	inactive	inactive	
COc1ccc(C2(CNC(=O)c3ccc(NC(=O)c4ccco4)cc3)CCOCC2)cc1	5.25%	inactive	inactive	inactive	
Fc1ccc(-c2cncc(CN3CCN(c4cccc5c4OCCO5)CC3)c2)cc1	-10%	inactive	inactive	inactive	
O=C(O)c1ccc(S(=O)(=O)N(Cc2ccc(OC(F)(F)F)cc2)c2ncc(C(F)(F)F)cc2Cl)cc1	-2.86%	inactive	inactive	inactive	
O=C(CCc1nnc2n(Cc3ccc(Cl)cc3)c(=O)c3ccccc3n12)NCCC1=CCCCC1	4.3%	inactive	inactive	inactive	
COc1cccc(-c2ccc([C@@H](Oc3cc(-c4ccc(C[C@H](N)C(=O)O)cc4)nc(N)n3)C(F)(F)F)cc2)c1	-13.4%	inactive	inactive	inactive	
Nc1nc(CC(=O)Nc2ccc(CCNCC(O)c3ccccc3)cc2)cs1 (stereo unspecified)	-11%	inactive	inactive	inactive	
COc1cc(CCc2cc(NC(=O)c3ccc(N4CC(C)NC(C)C4)cc3)n[nH]2)cc(OC)c1 (stereo unspecified)	3.34%	inactive	inactive	inactive	
CCN(CC)CCCS(=O)(=O)N[C@H](CCc1ccccc1)c1nc(Cc2ccc(Br)cc2)no1	7.64%	inactive	inactive	inactive	
COC1CCN(c2cccc(-c3cc(NC(C)=O)nc(-n4nc(C)cc4C)n3)n2)CC1	-8.59%	inactive	inactive	inactive	
C=C1CCN([C@H](C)[C@](O)(Cn2cncn2)c2ccc(F)cc2F)CC1	-19.1%	inactive	inactive	inactive	
CCCC1(c2ccccc2)NC(=O)N(CC(=O)N(C)Cc2c(F)cccc2Cl)C1=O (stereo unspecified)	4.3%	inactive	inactive	inactive	
